This is a sample that favours compounds with a hit; in the whole collection about 3.4% have one here.
ADAM10 inh: inhibitors of human ADAM10 | recombinant ADAM10, EDANS/DABCYL FRET peptide cleavage, 3 h | O14672 | 0.62% of 370,000 active | inhibition, % at 7 µM;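 active = inhibition above a per-campaign cutoff equal to the mean of compounds falling between control-based bounds plus 3 SD, cut at about 20% in these data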;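 also: 0% = DMSO wells while the 100% control is not disclosed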
KLK7 zymogen act: activators of human kallikrein-7 zymogen; P49862; purified proKLK7, EDANS-DABCYL substrate fluorescence; 100% is mature enzyme control, 0% vehicle; activation, % at 7 µM; 0.9% of 370,000 active;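 active = activation above the mean of all tested compounds plus 3 SD, computed per campaign excluding outliers beyond control limits, cut at about 13% in these data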
sPLA2-III inh: Inhibits HGIII-sPLA2 liposome hydrolysis, primary screen | QFRET BODIPY PC-A2 liposome hydrolysis, fluorescence | AID 743126 | inhibition, % at 12.2 µM | 0.56% of 370,000 active | Q9NZ20;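 active = inhibition above mean plus 3 SD of compounds lying within the high and low control bounds, cut at about 19% in these data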;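 also: 0% = median of test compound wells and 100% = no enzyme DMSO wells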
PLC-gamma1 inh: PLC-gamma1 (human) inhibition, primary screen; P19174; purified PLC-gamma1, fluorogenic substrate, fluorescence; inhibition, % at 12.2 µM; 0.84% of 370,000 active
ADAM17 inh: ADAM17 inhibition, QFRET primary screen | recombinant ADAM17, EDANS/DABCYL FRET peptide cleavage | inhibition, % at 6.95 µM | 0.83% of 370,000 active;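 active = inhibition above the mean of compounds lying between control limits plus 3 SD, set per campaign, cut at about 8.5% in these data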;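 also: 0% = DMSO-only wells as the low control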
Target sequence (P78536 215-824 limits assumed): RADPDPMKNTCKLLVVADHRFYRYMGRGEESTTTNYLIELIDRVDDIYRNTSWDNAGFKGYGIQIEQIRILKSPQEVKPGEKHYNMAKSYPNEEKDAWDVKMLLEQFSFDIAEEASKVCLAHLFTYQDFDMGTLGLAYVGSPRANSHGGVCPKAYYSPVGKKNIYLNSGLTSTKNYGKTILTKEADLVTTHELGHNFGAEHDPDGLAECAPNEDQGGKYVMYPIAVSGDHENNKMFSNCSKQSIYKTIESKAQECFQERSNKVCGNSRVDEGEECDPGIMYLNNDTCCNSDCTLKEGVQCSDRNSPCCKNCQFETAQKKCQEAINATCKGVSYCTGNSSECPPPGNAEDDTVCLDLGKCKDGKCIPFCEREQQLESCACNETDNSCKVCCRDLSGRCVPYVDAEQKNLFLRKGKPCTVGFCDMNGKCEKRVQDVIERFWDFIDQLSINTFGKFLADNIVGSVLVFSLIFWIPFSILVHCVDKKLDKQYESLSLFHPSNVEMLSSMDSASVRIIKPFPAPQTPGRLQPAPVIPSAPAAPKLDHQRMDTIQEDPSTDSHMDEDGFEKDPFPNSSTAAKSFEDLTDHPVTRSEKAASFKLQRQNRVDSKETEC
PLCb3 inh: inhibitors of human phospholipase C beta3. Purified PLC-beta3, fluorogenic substrate, fluorescence. inhibition, % at 12.2 µM. 0.18% of 370,000 active. AID 720704; in the data active = inhibition above about 11%;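 also: 0% = median of compound wells on plate and 100% = full blocker control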
PLCgamma1 ctr: inhibits human PLC-gamma1 in PLC-beta3 counter-screen; purified PLC-gamma1, fluorogenic substrate, fluorescence; 3.1% of 3,300 active; shares compounds with PLC-gamma1 inh; inhibition, % at 12.3 µM; AID 743258
PLCb3 confirm: human PLC-beta3 inhibition, confirmation; 1% of 3,300 active; inhibition, % at 12.3 µM; shares compounds with PLC-gamma1 inh; purified PLC-beta3, fluorogenic substrate fluorescence; in the data active = inhibition above about 11%
* marks the source's active call; other numbers are inactive results; i = inactive; . = no result shown. Rule as the data show it, unless noted: active = inhibition above about 9.5%; inactive = the rest.

SMILES | ADAM10 inh | KLK7 zymogen act | sPLA2-III inh | PLC-gamma1 inh | ADAM17 inh | PLCb3 inh | PLCgamma1 ctr | PLCb3 confirm
Cc1ccc(-c2nn(CC(=O)N3CCOCC3)c(=O)c3ccccc23)cc1S(=O)(=O)N(C)C | 3.6 | -0.2 | 5.0 | 10.4* | 4.1 | -1.7 | -1.7 | -2.8
O=C1NC(=S)S/C1=C\c1ccc(SCc2ccccc2)o1 | 10.0 | -1.1 | 1.8 | 57.5* | -0.7 | -15.5 | 28.5* | -20.7
OCc1nc2ccccc2n1CCOc1ccccc1 | -9.6 | -0.4 | -6.5 | -1.4 | -2.1 | -7.9 | . | .
COc1ccc(/C=N/NC(=O)C(=O)N2CCN(c3ccccc3OC)CC2)cc1 | 3.7 | 0.0 | -10.2 | 11.6* | -1.9 | -0.7 | -5.2 | -2.5
O=c1c2ccccc2[nH]c(=S)n1CCN1CCN(Cc2ccccc2)CC1 | 7.2 | 0.0 | -0.9 | 10.6* | 3.1 | 6.2 | 1.8 | -4.7
COCCCN1C2=C(C(=O)CC(C)(C)C2)C(c2ccc(O)c(OC)c2)C2=C1CC(C)(C)CC2=O | -5.7 | 0.4 | -1.7 | -5.5 | 0.1 | -10.4 | . | .
COC(=O)N/N=C/c1ccc(OS(=O)(=O)c2ccc(C)cc2)c(OC)c1 | -7.1 | 1.1 | -0.8 | 1.7 | 1.7 | -5.8 | . | .
O=C(N[C@@H](Cc1ccccc1)C(=O)OCc1ccccc1)c1nc[nH]c1C(=O)NC(c1ccccc1)c1ccccc1 | 13.4 | -0.2 | -3.1 | 1.8 | 8.1 | 1.6 | . | .
CCC(=O)NC(Nc1nc(C)cs1)(C(=O)OC)C(F)(F)F (centres undefined) | 7.3 | 0.4 | -5.4 | 7.8 | 0.2 | 10.7* | -2.8 | 1.0
CC(C)(C)c1ccc(/C=N/NC(=O)C[n+]2ccccc2)cc1 | -1.1 | 0.4 | -25.1 | 9.9* | 1.7 | 2.0 | -8.1 | -2.4
COc1ccc(N/C(N)=N/c2nc(C)cc(C)n2)c(OC)c1 | -0.9 | -0.2 | 1.3 | 0.3 | -2.9 | 2.0 | . | .
COc1ccc(C(=O)Nc2nnc(C)s2)cc1S(=O)(=O)N1CCOCC1 | -12.8 | -0.4 | 16.6 | 11.9* | -1.7 | -8.0 | -8.1 | -3.5
Cc1ccc(CN(C)C[C@H]2OCc3cnnn3CCCC(=O)N([C@H](C)CO)C[C@@H]2C)cc1 | -2.8 | 0.1 | 5.0 | 2.3 | 0.9 | 5.8 | . | .
O=S1(=O)N[C@@H](Cc2ccccc2)COc2cc(NCCCN3CCOCC3)ccc21 | -3.7 | 0.2 | -10.7 | 0.0 | -1.1 | 1.6 | . | .
OC[C@@H]1CN(Cc2ccccc2)C[C@H](n2cnc3c(NCc4ccc(F)cc4)ncnc32)O1 | -29.9 | 3.6 | -11.5 | -30.1 | -6.7 | -39.9 | . | .
Cc1cccc(-c2nn(-c3ccccc3)cc2C(=O)Nc2cccc(S(=O)(=O)NC3=NCCC3)c2)c1 | 11.9 | 0.6 | -10.3 | 10.7* | 3.2 | 1.5 | -5.9 | -3.0
COc1ccc(C(=O)CN2C(=O)C(C)(C)Oc3ccc(C(=O)N4CCCCCC4)cc32)cc1 | 6.5 | 0.6 | -12.3 | 4.2 | 0.7 | 23.1* | -5.9 | -1.9
COc1cccc(NC(=O)Nc2ccncc2)c1 | 6.7 | 0.1 | -2.1 | 5.4 | 0.6 | 11.2* | -8.6 | -3.5
Cc1ccc(C(=O)OCC(=O)Nc2ccccc2C(F)(F)F)cc1S(=O)(=O)N1CCOCC1 | 11.7 | 0.2 | 11.7 | 5.9 | 2.4 | 10.9* | -5.7 | -2.9
Cc1cc(C)nc(N/N=C/c2ccccc2Cl)n1 | 5.9 | 0.5 | 1.5 | 3.4 | -0.7 | 1.4 | . | .
COc1ccc(C(=O)NCC(=O)OCCCOC(=O)CNC(=O)c2ccc(OC)c(OC)c2)cc1OC | -4.4 | -0.2 | 9.9 | 12.4* | 2.4 | 5.2 | -6.0 | -19.4
Cc1ccc(-c2nc3ccsc3c(=O)[nH]2)cc1 | 6.1 | 0.8 | 10.8 | 10.1* | 3.2 | 6.2 | -2.7 | 0.5
Cc1noc(C)c1COc1ccccc1C(=O)NNC(=O)c1ccccc1 | 4.6 | 0.3 | -0.9 | 11.4* | 4.1 | 8.8 | -0.7 | 0.9
COc1ccc(C(=O)N2CCCC2)cc1S(=O)(=O)N1CCOCC1 | -13.7 | 0.7 | 2.9 | 0.1 | -4.8 | 0.4 | . | .
COc1ccccc1[C@@H]1C(c2cccc(Cl)c2)=NN(c2ccc(Br)cc2)[C@H]1C(=O)N1CCOC1=O | -202.6 | -3.2 | 3.2 | -173.1 | -51.2 | -299.5 | . | .
SMILES | ADAM10 inh | KLK7 zymogen act | sPLA2-III inh | PLC-gamma1 inh | ADAM17 inh | PLCb3 inh | PLCgamma1 ctr | PLCb3 confirm
O=C(Nc1ccc(Cn2cccn2)cc1)c1ccc(COc2ccc(Br)cc2)cc1 | 9.8 | 1.1 | 0.0 | 1.7 | 1.0 | 3.6 | . | .
C[C@@]12C(=O)N(c3cccc(Cl)c3)C(=O)N1[C@@H]1c3ccccc3OC[C@@H]1[C@H]2c1ccccc1 | 1.4 | 0.3 | 0.3 | 0.5 | -2.9 | 1.2 | . | .
COc1ccc(-c2cc(C(F)(F)F)nc(SCC(=O)N3CC(C)OC(C)C3)n2)cc1OC (centres undefined) | -15.2 | -0.9 | 4.8 | -81.0 | -4.4 | -104.1 | . | .
Cc1ccccc1C(=O)NC1CCCCN(Cc2cccc(C(F)(F)F)c2)C1=O (centres undefined) | 0.3 | 0.3 | 6.7 | 1.9 | -2.8 | -2.0 | . | .
CC(C)[C@H]1/C(=C/C2CC2)N2C(=O)C[C@H](c3cccc(C(F)(F)F)c3)N=C2N1Cc1ccc2c(c1)OCO2 | 5.9 | . | -2.7 | -0.5 | 0.9 | 0.8 | . | .
O=C(O)C(Cc1ccccc1)n1cccc1 (centres undefined) | 2.9 | 0.3 | -4.4 | -3.4 | -3.8 | -3.5 | . | .
CCCCN(C)CCCNC(=O)C1(O)c2ccccc2NC(=O)N1c1ccc(Cl)cc1 (centres undefined) | -1.2 | 0.0 | -0.5 | 11.7* | 4.6 | 3.7 | -4.6 | -6.7
Nc1[nH]c(C(=O)c2ccccc2)c(-c2cccc3ccccc23)c1C(=O)c1cccs1 | -4.0 | 0.0 | 1.4 | -3.1 | -0.1 | -2.2 | . | .
Cc1onc(-c2ccccc2)c1C(=O)NCC(O)c1ccccc1 (centres undefined) | -4.6 | -0.2 | 3.2 | 1.9 | 0.6 | -5.5 | . | .
CC1Cn2c(Cc3ccccc3)nnc2S1 (centres undefined) | 1.4 | 0.1 | 7.8 | 8.0 | 5.4 | 14.3* | -1.2 | 3.1
COc1cccc(CNC(=O)C2CCN(Cc3cnn(-c4ccccc4)c3-n3cccc3)CC2)c1 | 9.4 | -0.2 | -17.1 | 9.7* | 7.4 | 4.7 | 1.7 | -0.8
Cc1ccn2c(NC(C)(C)C)c(-c3cccs3)nc2c1 | i | -6.8 | 10.0 | i | -362.7 | i | . | .
CN1C2CCC1/C(=C\c1ccc(F)cc1)C(=O)/C2=C/c1ccc(F)cc1 | -1.5 | -0.2 | -9.7 | -4.8 | -3.3 | 0.9 | . | .
CC1=NN(c2ccc(C)c(C)c2)C(=O)C1C(c1cccc(O)c1)C1C(=O)N(c2ccc(C)c(C)c2)N=C1C (centres undefined) | 9.4 | 0.5 | -12.1 | 16.1* | 5.0 | 5.4 | -0.2 | -1.2
Cc1ccc[n+](/C(=C\C(=C=[N-])C#N)C(=O)c2ccc(Cl)cc2)c1 | 15.4 | -0.3 | 3.8 | 9.7* | 5.3 | 5.7 | 1.8 | 5.5
CN(CCc1ccccc1)C(=O)c1cccc(NC(=O)Cc2cccc(NC(=O)C3CCN(C(=O)C4CCC4)CC3)c2)c1 | -4.3 | 1.0 | -19.0 | 1.6 | 1.4 | -55.2 | . | .

Screening results deposited in PubChem by The Scripps Research Institute Molecular Screening Center.
